Source: PubChem BioAssay (Tox21)
Where “and” joins values, the source holds several entries; their conditions need not be identical. Equal entries are not always repeated. Inconclusive results are not listed. Entries that show only a call come without a potency. The source holds several records for some structures; these can differ, active in one and inactive in another. Calls of active or inactive are those of the source. Unless noted, calls follow the shape of the dose curve; as a rule, active = well fitted curve in the direction sought with a large enough effect in the repeat runs; inconclusive = weak or mixed curves; inactive = no such curve, though single readings can be large; an effect the other way counts as inactive or inconclusive.

What was measured:
[1] = qHTS assay to identify small molecule agonists of H2AX (AID 1224845; active = well fitted activation curve with a large enough effect in the signal ratio in the repeat runs, not every such curve was filed as active; the % refers to the signal ratio)
In short: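 Wild-type CHO-K1 cells, plated overnight, exposed 3hr at 37C to 15 concentrations (0.76% DMSO final). Lysed, then HTRF anti-pH2AX (S139) cryptate and anti-H2AX-d2 antibodies, 24 hr room temperature; 665/620 nm emission read.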

[2] = qHTS assay to identify small molecule agonists of the hypoxia (HIF-1) signaling pathway (AID 1224846; active = well fitted activation curve with a large enough effect in the signal ratio in the repeat runs, not every such curve was filed as active; the % refers to the signal ratio)
In short: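 HRE-bla ME-180 beta-lactamase reporter cells in medium with 0.5% dialyzed FBS, pre-incubated 5 h then exposed to compounds 17 h at 37C, 5% CO2; reporter induction read with CCF4-AM FRET substrate.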

[3] = qHTS assay to identify small molecule agonists of H2AX - cell viability counter screen (AID 1224847; calls by dose curve; also: nearly all actives have a fitted effect of over 30% in size; also: potency is read from the fitted curve at half-maximal effect)
In short: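 Counter-screen for viability: CellTiter-Glo ATP luminescence read after 3 h compound treatment (15-point titration, 0.76% DMSO final) of CHO-K1 cells at 37C, with 30 min room-temperature reagent incubation.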

[4] = qHTS RealTime-Glo MT Cell Viability Assay in HepG2 cells - 24 hour (AID 1224867); also: nearly all actives have a fitted effect of over 50% in size; also: potency is read from the fitted curve at half-maximal effect
In short: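 HepG2 cells (600/well) were dispensed with RealTime-Glo reagents, incubated 5 h at 37 °C, then treated with compounds in DMSO for up to 40 h. Nonlytic NanoLuc luminescence reflecting viable cells was read at each stated time point.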

[5] = qHTS RealTime-Glo MT Cell Viability Assay in HEK293 cells - 32 hour (AID 1224868); also: nearly all actives have a fitted effect of over 50% in size; also: potency is read from the fitted curve at half-maximal effect
In short: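 HEK293 cells seeded with NanoLuc/prosubstrate reagent, rested 5 h at 37 C, then dosed and kept at 37 C up to 40 h. Nonlytic real-time luminescence from viable cells read at 0, 8, 16, 24, 32 and 40 h.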

[6] = A CellTox Green Cytotoxicity Assay to monitor cytotoxicity in HEK293 cells - 0 hour (AID 1224869); also: nearly all actives have a fitted effect of over 50% in size
In short: (§1)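 HEK293 cells, 600/well, were preincubated 5 hours and then exposed to compounds at 37 C for up to 40 hours. A cell-impermeant cyanine dye staining dead-cell DNA was read by fluorescence at 0, 8, 16, 24, 32 and 40 h time points.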

[7] = qHTS RealTime-Glo MT Cell Viability Assay in HepG2 cells - 40 hour (AID 1224870); also: nearly all actives have a fitted effect of over 50% in size; also: potency is read from the fitted curve at half-maximal effect
In short: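 HepG2 cells (600/well) mixed with RealTime-Glo MT reagent, settled 5 h at 37 C/5% CO2 before compound addition. Nonlytic NanoLuc luminescence from viable-cell prosubstrate reduction read repeatedly during 40 h treatment at 37 C.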

[8] = A CellTox Green Cytotoxicity Assay to monitor cytotoxicity in HEK293 cells - 40 hour (AID 1224871); also: nearly all actives have a fitted effect of over 45% in size; also: potency is read from the fitted curve at half-maximal effect
In short: as §1

[9] = qHTS assay to identify small molecule antagonists of the estrogen related receptor (ERR) signaling pathway from Tox21 library (AID 1224848); also: nearly all actives have a fitted effect of over 50% in size; also: potency is read from the fitted curve at half-maximal effect
In short: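 Luminescent reporter read-out (ONE-Glo) from NTP's ERR cell line after 18 h treatment at 37 C with DMSO-dissolved Tox21 compounds; cells pre-plated 6 h beforehand at 2,000 per well.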

[10] = qHTS assay to identify small molecule agonists of the estrogen related receptor (ERR) signaling pathway from Tox21 library (AID 1224849; calls by dose curve; also: nearly all actives have a fitted effect of over 15% in size); details: ERR reporter cell line, ONE-Glo luciferase, 18 h
In short: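 ERR reporter cells (NTP line) pre-incubated 6 hours at 37 C, then exposed to compounds for 18 hours at 37 C. ONE-Glo luciferase luminescence was read after 30 minutes at room temperature.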

Structure (SMILES) | Potency [1] | outcome [2] | Potency [3] | Potency [4] | Potency [5] | Potency [6] | Potency [7] | Potency [8] | Potency [9] | activity change, positive = activation ([10]; at 92.4 µM (top of the series)) | activity change, positive = activation ([10]; at 42.5 µM (top of the series))
CC(C)[C@@H]1CC[C@@H](C)CC1=O | inactive | inactive | inactive | inactive | inactive | inactive | inactive | inactive |  |  | 
COc1ccc(C(=O)c2ccccc2O)c(O)c1 | inactive | inactive |  | inactive | inactive | inactive | inactive | 34.6 µM (active) | inactive |  | 
C[C@]12CC[C@@H]3c4ccc(O)cc4CC[C@H]3[C@@H]1CC[C@@H]2O | inactive |  | inactive |  | 17.3 µM (active) and 21.9 µM (active) | inactive | inactive | inactive | 27.3 µM (active) and 34.4 µM (active) |  | 
Nc1ccc(O)c(N)c1 |  | inactive | 56.3 µM (active) and 50.5 µM (active) | inactive | inactive | inactive | inactive | inactive | inactive |  | 
CC1(C)NC(=O)N(c2ccc([N+](=O)[O-])c(C(F)(F)F)c2)C1=O | inactive |  | 28.4 µM (active) and inactive | inactive | 24.5 µM (active) | inactive | inactive | inactive | 17.2 µM (active) and 11.9 µM (active) |  | 
Nc1ccc2c(O)cc(S(=O)(=O)O)cc2c1 |  | inactive | inactive | inactive | 6.17 µM (active) | inactive | inactive | inactive | 24.4 µM (active) and 13.7 µM (active) | -54% (inactive) and -40.6% (inactive) | 
CN(C)CCCN1c2ccccc2Sc2ccc(Cl)cc21 |  |  | 55.2 µM (active) | 43.6 µM (active) and 23.9 µM (active) | 24.5 µM (active) and 23.9 µM (active) | inactive | 30.9 µM (active) and 23.9 µM (active) | 43.6 µM (active) | 54.5 µM (active) |  | 
NCCS(=O)(=O)O | inactive |  | inactive | inactive | inactive |  | inactive | inactive |  |  | 
CC/C(=C(/CC)c1ccc(O)cc1)c1ccc(O)cc1 | inactive |  | 112 µM (active) and inactive |  | 10.9 µM (active) and 27.5 µM (active) |  | inactive | inactive |  |  | 
CNC[C@H](O)c1ccc(O)c(O)c1 |  |  | inactive | inactive | inactive | inactive | inactive | inactive | inactive |  | 
CC(=O)O[C@]1(C(C)=O)CC[C@H]2[C@@H]3C=C(C)C4=CC(=O)CC[C@]4(C)[C@H]3CC[C@@]21C | inactive |  | inactive | inactive | 17.4 µM (active) | inactive | inactive | inactive | 21.7 µM (active) and 26.6 µM (active) |  | 
CC(C)(Oc1ccc(Cl)cc1)C(=O)O | inactive |  | inactive | inactive | inactive | inactive | inactive | inactive |  |  | 
C=CC(C)(O)CCC=C(C)C (configuration not stated) | inactive | inactive | inactive |  | inactive |  | inactive | inactive |  |  | 
Cc1ccc(/C(=C\CN2CCCC2)c2ccccn2)cc1 | inactive |  | inactive | inactive | inactive | inactive | inactive | inactive |  |  | 
CCCCCCCC/C=C\CCCCCCCC(=O)O | inactive |  | inactive | inactive | inactive | inactive | inactive | inactive |  |  | 
Nc1ccc(N)c(Cl)c1 |  | inactive |  |  | inactive |  | inactive | inactive and 38.9 µM (active) | 68.5 µM (active) and 54.5 µM (active) | -59.7% (inactive) and -39% (inactive) | 
CCc1cccc2c3c([nH]c12)C(CC)(CC(=O)O)OCC3 (configuration not stated) | inactive |  | inactive |  | inactive | inactive | inactive | inactive |  |  | 
C1CN(SSN2CCOCC2)CCO1 |  | inactive | inactive |  | inactive |  | inactive | 54.4 µM (active) and inactive | 60.5 µM (active) and 61.1 µM (active) | -55.6% (inactive) and -54.1% (inactive) | 
c1ccc2cc3ccccc3cc2c1 |  | inactive | inactive |  | inactive |  | inactive | inactive | inactive |  | 
Nc1cc(Cl)c(N)c(Cl)c1 |  | inactive | inactive |  | inactive |  | inactive | inactive |  |  | 

Structure (SMILES) | Potency [1] | outcome [2] | Potency [3] | Potency [4] | Potency [5] | Potency [6] | Potency [7] | Potency [8] | Potency [9] | activity change, positive = activation ([10]; at 92.4 µM (top of the series)) | activity change, positive = activation ([10]; at 42.5 µM (top of the series))
Cc1cccc(Nc2ccccc2C(=O)O)c1C | inactive |  | inactive | inactive | inactive | inactive | inactive | inactive |  |  | 
O=C(O)COCCN1CCN(C(c2ccccc2)c2ccc(Cl)cc2)CC1 (configuration not stated) |  |  | inactive |  | inactive | inactive | inactive | inactive |  |  | 
CN(Cc1cnc2nc(N)nc(N)c2n1)c1ccc(C(=O)N[C@@H](CCC(=O)O)C(=O)O)cc1 |  |  | 636 nM (active) and 1.1 µM (active) | inactive | 110 nM (active) and 67.4 nM (active) | inactive | inactive | inactive |  |  | 
C=CN1CCCC1=O | inactive | inactive | inactive |  | inactive |  | inactive | inactive |  |  | 
C[N+](C)(C)CCO | inactive |  | inactive |  | inactive | inactive | inactive | inactive |  |  | 
c1ccc2c(c1)ccc1cc3c(ccc4ccccc43)cc12 |  | inactive | inactive | inactive | inactive | inactive | inactive | inactive |  |  | 
O=C(CCCN1CCC(O)(c2ccc(Cl)cc2)CC1)c1ccc(F)cc1 | inactive |  | inactive | 49 µM (active) and inactive | 17.4 µM (active) and 8.49 µM (active) |  | 54.9 µM (active) and inactive | 49 µM (active) and inactive |  |  | 
CC(C)[N+](C)(CCOC(=O)C1c2ccccc2Oc2ccccc21)C(C)C | inactive |  | inactive | inactive | inactive | inactive | inactive | inactive |  |  | 
C=C[C@H]1CN2CC[C@H]1C[C@H]2[C@H](O)c1ccnc2ccc(OC)cc12 | inactive |  | inactive | inactive | inactive | inactive | inactive | inactive |  |  | 
COC(=O)CC(=O)OC | inactive | inactive | inactive |  | inactive |  | inactive | inactive |  |  | 
NC[C@H](O)c1ccc(O)c(O)c1 |  |  | inactive |  | inactive | inactive | inactive | inactive |  |  | 
C[C@]12CC[C@@H]3c4ccc(O)cc4CC[C@H]3[C@@H]1CC[C@H]2O | inactive |  | inactive | inactive | 5.59 µM (active) and 13.8 µM (active) | inactive | inactive | inactive | 15.6 µM (active) and 27.3 µM (active) |  | 
CCOC(=O)C(C)Oc1ccc(Oc2cnc3cc(Cl)ccc3n2)cc1 (configuration not stated) | inactive | inactive |  | inactive | 39.9 µM (active) |  | inactive | inactive and 1.29 µM (active) |  |  | 
CN(C)/N=N/c1nc[nH]c1C(N)=O | inactive |  | inactive |  | inactive |  | inactive | inactive | 69.6 µM (active) |  | 
Oc1ccc(C(c2ccc(O)cc2)C(Cl)(Cl)Cl)cc1 | inactive | inactive |  |  |  | inactive | inactive | inactive |  |  | 
C=C[C@H]1CN2CC[C@H]1C[C@@H]2[C@@H](O)c1ccnc2ccc(OC)cc12 | inactive |  | inactive |  | 48.2 µM (active) | inactive | inactive | inactive |  |  | 
COc1ccc(-c2coc3cc(O)cc(O)c3c2=O)cc1 | inactive |  | 36 µM (active) | inactive | 44 µM (active) and 49 µM (active) | inactive | inactive | inactive |  |  | 
CC1(C)OC(=O)NC1=O | inactive |  | inactive | inactive | inactive | inactive | inactive | inactive | inactive | 4.19% (inactive) | 3.88% (inactive)
CC[C@]12CCCN3CCc4c(n(c5ccccc45)[C@@](O)(C(=O)OC)C1)[C@@H]32 | inactive |  | inactive | inactive | inactive | inactive | inactive | inactive | inactive |  | 
C/C=C/C(=O)N(CC)c1ccccc1C | inactive |  | inactive | inactive | inactive | inactive | inactive | inactive | inactive | -2.58% (inactive) | 9.15% (inactive)
